Laboratory results from the supplement of paper PMC4466140.

Assays:
Experiment in all cases: SPOT peptide array binding signal intensity (averaged, normalized) (arbitrary units (background-subtracted, floor 0; scale differs between SH3 domains)); higher = stronger binding of the SH3 domain to the peptide
[1] = target: AgAbp1
Method in brief: (§1)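 To measure binding, SH3 domains from four yeast species were fused to GST, expressed in E. coli BL21(DE3) and purified on glutathione Sepharose. Each domain was incubated at 10 μg/ml overnight at 4°C on cellulose membranes with synthetic 15-mer peptides whose cysteines were replaced by serines. Anti-GST antibody, an HRP anti-mouse secondary and luminol were used for detection, and images were quantified with Genespotter. Reported binding signal is normalized, background-subtracted spot intensity averaged over replicates, in arbitrary units that differ between domains.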

[2] = target: AgBbc1
Method in brief: as §1

[3] = target: AgBem1-D1
Method in brief: as §1

[4] = target: AgBzz1-D1
Method in brief: as §1

[5] = target: AgBzz1-D2
Method in brief: as §1

[6] = target: AgCyk3
Method in brief: as §1

[7] = target: AgFus1
Method in brief: as §1

[8] = target: AgHof1
Method in brief: as §1

[9] = target: AgHse1
Method in brief: as §1

[10] = target: AgLsb1
Method in brief: as §1

[11] = target: AgLsb4
Method in brief: as §1

[12] = target: AgMyo5
Method in brief: as §1

[13] = target: AgNbp2
Method in brief: as §1

[14] = target: AgRvs167
Method in brief: as §1

[15] = target: AgSho1
Method in brief: as §1

[16] = target: AgSla1-D1-D2
Method in brief: as §1

[17] = target: AgSla1-D3
Method in brief: as §1

[18] = target: CaAbp1-D1
Method in brief: as §1

[19] = target: CaAbp1-D2
Method in brief: as §1

[20] = target: CaBbc1
Method in brief: as §1

[21] = target: CaBem1-D1
Method in brief: as §1

[22] = target: CaBzz1-D1
Method in brief: as §1

[23] = target: CaBzz1-D2
Method in brief: as §1

[24] = target: CaCyk3
Method in brief: as §1

[25] = target: CaFus1
Method in brief: as §1

[26] = target: CaHof1
Method in brief: as §1

[27] = target: CaHse1
Method in brief: as §1

[28] = target: CaLsb1
Method in brief: as §1

[29] = target: CaLsb4
Method in brief: as §1

[30] = target: CaMyo5
Method in brief: as §1

[31] = target: CaNbp2
Method in brief: as §1

[32] = target: CaRvs167
Method in brief: as §1

[33] = target: CaRvs167-3
Method in brief: as §1

[34] = target: CaSho1
Method in brief: as §1

[35] = target: CaSla1-D1-D2
Method in brief: as §1

[36] = target: CaSla1-D3
Method in brief: as §1

[37] = target: ScAbp1
Method in brief: as §1

[38] = target: ScBbc1
Method in brief: as §1

[39] = target: ScBem1-D1
Method in brief: as §1

[40] = target: ScBzz1-D1
Method in brief: as §1

[41] = target: ScBzz1-D2
Method in brief: as §1

[42] = target: ScCyk3
Method in brief: as §1

[43] = target: ScFus1
Method in brief: as §1

[44] = target: ScHof1
Method in brief: as §1

[45] = target: ScHse1
Method in brief: as §1

[46] = target: ScLsb1
Method in brief: as §1

[47] = target: ScLsb2
Method in brief: as §1

[48] = target: ScLsb3
Method in brief: as §1

[49] = target: ScLsb4
Method in brief: as §1

[50] = target: ScMyo3
Method in brief: as §1

[51] = target: ScMyo5
Method in brief: as §1

[52] = target: ScNbp2
Method in brief: as §1

[53] = target: ScPex13
Method in brief: as §1

[54] = target: ScRvs167
Method in brief: as §1

[55] = target: ScSho1
Method in brief: as §1

[56] = target: ScSla1-D1-D2
Method in brief: as §1

[57] = target: ScSla1-D3
Method in brief: as §1

[58] = target: SpAbp1-D1
Method in brief: as §1

[59] = target: SpBbc1
Method in brief: as §1

[60] = target: SpBzz1-D1
Method in brief: as §1

[61] = target: SpBzz1-D2
Method in brief: as §1

[62] = target: SpCyk3
Method in brief: as §1

[63] = target: SpHof1
Method in brief: as §1

[64] = target: SpHof1-2
Method in brief: as §1

[65] = target: SpHof1-3
Method in brief: as §1

[66] = target: SpHse1
Method in brief: as §1

[67] = target: SpLsb1
Method in brief: as §1

[68] = target: SpLsb4
Method in brief: as §1

[69] = target: SpMyo1
Method in brief: as §1

[70] = target: SpNbp2
Method in brief: as §1

[71] = target: SpPex13
Method in brief: as §1

[72] = target: SpRvs167
Method in brief: as §1

[73] = target: SpSla1-D1-D2
Method in brief: as §1

[74] = target: SpSla1-D3
Method in brief: as §1

Question: What does the source list for SRYRRPLTLLLLKPF?
Answer: SPOT peptide array binding signal intensity [1]: 16; SPOT peptide array binding signal intensity [2]: 6; SPOT peptide array binding signal intensity [3]: 0.5; SPOT peptide array binding signal intensity [4]: 23; SPOT peptide array binding signal intensity [5]: 17; SPOT peptide array binding signal intensity [6]: 1; SPOT peptide array binding signal intensity [7]: 965; SPOT peptide array binding signal intensity [8]: 13.8; SPOT peptide array binding signal intensity [9]: 1270; SPOT peptide array binding signal intensity [10]: ≤ 0; SPOT peptide array binding signal intensity [11]: 270; SPOT peptide array binding signal intensity [12]: 0.5; SPOT peptide array binding signal intensity [13]: 97.5; SPOT peptide array binding signal intensity [14]: 5.17; SPOT peptide array binding signal intensity [15]: 334; SPOT peptide array binding signal intensity [16]: 40; SPOT peptide array binding signal intensity [17]: 4; SPOT peptide array binding signal intensity [18]: 155; SPOT peptide array binding signal intensity [19]: 128; SPOT peptide array binding signal intensity [20]: 38; SPOT peptide array binding signal intensity [21]: 8.5; SPOT peptide array binding signal intensity [22]: 26.5; SPOT peptide array binding signal intensity [23]: 14.2; SPOT peptide array binding signal intensity [24]: 9; SPOT peptide array binding signal intensity [25]: 1410; SPOT peptide array binding signal intensity [26]: 0.5; SPOT peptide array binding signal intensity [27]: 80.8; SPOT peptide array binding signal intensity [28]: 2.5; SPOT peptide array binding signal intensity [29]: 37; SPOT peptide array binding signal intensity [30]: ≤ 0; SPOT peptide array binding signal intensity [31]: 870; SPOT peptide array binding signal intensity [32]: 66.8; SPOT peptide array binding signal intensity [33]: 141; SPOT peptide array binding signal intensity [34]: 493; SPOT peptide array binding signal intensity [35]: ≤ 0; SPOT peptide array binding signal intensity [36]: 39.2; SPOT peptide array binding signal intensity [37]: 83; SPOT peptide array binding signal intensity [38]: 2.5; SPOT peptide array binding signal intensity [39]: 10; SPOT peptide array binding signal intensity [40]: 13; SPOT peptide array binding signal intensity [41]: 74.5; SPOT peptide array binding signal intensity [42]: 28; SPOT peptide array binding signal intensity [43]: 546; SPOT peptide array binding signal intensity [44]: 1; SPOT peptide array binding signal intensity [45]: 2310; SPOT peptide array binding signal intensity [46]: 12.5; SPOT peptide array binding signal intensity [47]: 2; SPOT peptide array binding signal intensity [48]: 107; SPOT peptide array binding signal intensity [49]: 31.5; SPOT peptide array binding signal intensity [50]: 0.5; SPOT peptide array binding signal intensity [51]: 0.5; SPOT peptide array binding signal intensity [52]: 234; SPOT peptide array binding signal intensity [53]: 1; SPOT peptide array binding signal intensity [54]: 11; SPOT peptide array binding signal intensity [55]: 648; SPOT peptide array binding signal intensity [56]: 1; SPOT peptide array binding signal intensity [57]: 8; SPOT peptide array binding signal intensity [58]: 199; SPOT peptide array binding signal intensity [59]: 6.25; SPOT peptide array binding signal intensity [60]: 18; SPOT peptide array binding signal intensity [61]: ≤ 0; SPOT peptide array binding signal intensity [62]: 4; SPOT peptide array binding signal intensity [63]: 144; SPOT peptide array binding signal intensity [64]: 21.8; SPOT peptide array binding signal intensity [65]: 686; SPOT peptide array binding signal intensity [66]: 643; SPOT peptide array binding signal intensity [67]: 3; SPOT peptide array binding signal intensity [68]: 67; SPOT peptide array binding signal intensity [69]: 4.5; SPOT peptide array binding signal intensity [70]: 374; SPOT peptide array binding signal intensity [71]: 11.5; SPOT peptide array binding signal intensity [72]: 13.8; SPOT peptide array binding signal intensity [73]: 5; SPOT peptide array binding signal intensity [74]: 6.5

Question: Which results are given for SKIRPTPRKPSRMAT?
Answer: SPOT peptide array binding signal intensity [1]: 1550; SPOT peptide array binding signal intensity [2]: 642; SPOT peptide array binding signal intensity [3]: 47; SPOT peptide array binding signal intensity [4]: 77; SPOT peptide array binding signal intensity [5]: 53; SPOT peptide array binding signal intensity [6]: 3; SPOT peptide array binding signal intensity [7]: 40; SPOT peptide array binding signal intensity [8]: 69.2; SPOT peptide array binding signal intensity [9]: 263; SPOT peptide array binding signal intensity [10]: 69.2; SPOT peptide array binding signal intensity [11]: 176; SPOT peptide array binding signal intensity [12]: 7; SPOT peptide array binding signal intensity [13]: 1050; SPOT peptide array binding signal intensity [14]: 9.17; SPOT peptide array binding signal intensity [15]: 39.5; SPOT peptide array binding signal intensity [16]: 100; SPOT peptide array binding signal intensity [17]: 23.8; SPOT peptide array binding signal intensity [18]: 3050; SPOT peptide array binding signal intensity [19]: 5280; SPOT peptide array binding signal intensity [20]: 806; SPOT peptide array binding signal intensity [21]: 34.5; SPOT peptide array binding signal intensity [22]: 270; SPOT peptide array binding signal intensity [23]: 208; SPOT peptide array binding signal intensity [24]: 108; SPOT peptide array binding signal intensity [25]: 208; SPOT peptide array binding signal intensity [26]: 2.5; SPOT peptide array binding signal intensity [27]: 30.5; SPOT peptide array binding signal intensity [28]: 2.75; SPOT peptide array binding signal intensity [29]: 2040; SPOT peptide array binding signal intensity [30]: 8.5
